Compounds with a hit are over-represented: about 7.1% of the library has one in this group of screens.
MARV entry inh – Marburg virus entry inhibition; Marburg virus pseudotype entry/binding inhibition, cell-based; Potency, µM (titrated, usually from 49.2 µM), for inactives: at the highest dose activity change, negative = inhibition, usual class: inhibitors; 18,000 tested, 6.5% active; AID 720532
Lassa entry – blocks Lassa virus binding or cell entry; Potency, µM (top dose mostly 49.2 µM), for the others: at the top dose activity change, negative = inhibition, hits mostly inhibitors; Lassa virus pseudotyped entry inhibition, cell-based qHTS; 18,000 tested, 4.1% active
Numbers without * were called inactive; ! = not active in a repeat; [ ] = dose if it differs, or a comment. The call rests on the fitted dose curve; tested in HEK293 cells. On the % scale 0 is the no-effect control and ±100 the full control effect; potency means the concentration at half of the fitted maximal effect.

For O=C1NCN(c2ccccc2)C12CCN(CCCC(c1ccc(F)cc1)c1ccc(F)cc1)CC2 the results were MARV entry inh 1.4µM* and Lassa entry inconclusive.
For CC(=O)OC[C@H]1O[C@H](CC=NOC[C@@H](O)COCc2ccco2)C=C[C@H]1OC(C)=O the results were MARV entry inh 1%[8.59 µM] and Lassa entry -4%[8.59 µM].
`CCN1C(=NCc2ccc3c(c2)OCO3)NC(c2ccccc2)C(C(=O)OC)=C1C` (configuration not stated) gave MARV entry inh -18%[8.59 µM] and Lassa entry -4%[8.59 µM].
O=c1c(O)c(-c2cc(O)c(O)c(O)c2)oc2cc(O)cc(O)c12 was read as MARV entry inh 11µM* and Lassa entry 7%.
`CC(=O)Nc1ccc(-c2nc3ccc(Cl)cc3[nH]2)cc1` gave MARV entry inh 71% and Lassa entry -5%.
`N=C(N)SCCN=C(N)N` gave MARV entry inh 7% and Lassa entry -4%.
`C=CCC12OC3(OC)CC1[C@H](C)[C@@H](c1ccccc1)C2[C@@]3(C)O` (some centres not stated) gave MARV entry inh 0%[8.59 µM] and Lassa entry -2%[8.59 µM].
`CCN1C(=NCC(C)C)N[C@@H](CCc2ccccc2)[C@H](C(=O)OC)[C@H]1C` gave MARV entry inh inconclusive and Lassa entry -1%[8.59 µM].
COC(=O)c1c(C(=O)OC)c2c3ccccc3cc(C3CC3)n2c1C(=O)OC was read as MARV entry inh 12%[8.59 µM] and Lassa entry 2%[8.59 µM].
CO/N=C(\C(=O)N[C@@H]1C(=O)N2C(C(=O)O)=C(CSc3nc(C)c(CC(=O)O)s3)CS[C@H]12)c1csc(N)n1 was read as MARV entry inh -16% and Lassa entry 3%.
COC(=O)C1=CO[C@@H](C)[C@H]2CN3CCc4c([nH]c5ccccc45)[C@@H]3C[C@H]12 was read as MARV entry inh inconclusive and Lassa entry -5%[17.8 µM].
For Fc1ccc(C(OCCN2CCN(CCCc3ccccc3)CC2)c2ccc(F)cc2)cc1 the results were MARV entry inh 7.9µM* and Lassa entry 14µM*!.
`O=C(c1ccc(Nc2nccc(-c3cc4ccccc4s3)n2)cc1)N1CCC(N2CCCC2)CC1` gave MARV entry inh 2.2µM* and Lassa entry inconclusive.
`C=CC[C@](C)(O)c1ccccc1` gave MARV entry inh -15% and Lassa entry 0.75µM*!.
For Cc1ccccc1OCC(O)CNCCOc1ccc(C(N)=O)cc1 (configuration not stated) the results were MARV entry inh -4% and Lassa entry -1%.
CC(=O)Nc1c2sscc-2n(C)c1=O was read as MARV entry inh 11µM* and Lassa entry 10µM*.
`COC1=CC2C(=O)C(C(c3ccccc3)C2C)C1(C)O` (configuration not stated) gave MARV entry inh 1%[8.59 µM] and Lassa entry -11%[8.59 µM].
`O=C(c1cccs1)N1C[C@@H](n2cc(-c3ccc(F)cc3)nn2)[C@@H](O)C[C@@H]1c1ccc(Cl)cc1` gave MARV entry inh inconclusive and Lassa entry -27%.
For COC(=O)[C@H](NC(=O)c1cc(-c2ccccc2)nc2ccccc12)c1ccccc1 the results were MARV entry inh 12% and Lassa entry inconclusive.
`COC(=O)[C@@H]1[C@@H](c2cccc(C(F)(F)F)c2)NC(=O)N(Cc2ccccc2)[C@@H]1C` gave MARV entry inh -19%[8.59 µM] and Lassa entry -22%[8.59 µM].
For CCCC(=O)O[C@]1(C(=O)CO)CC[C@H]2[C@@H]3CCC4=CC(=O)CC[C@]4(C)[C@H]3[C@@H](O)C[C@@]21C the results were MARV entry inh -5% and Lassa entry -2%.
C=C1C[C@H](OC(=O)C(C)(O)CCl)C2C(=C)C(=O)O[C@@H]2C2C1C[C@H](O)[C@]2(O)CCl (some centres not stated) was read as MARV entry inh 20µM* and Lassa entry inconclusive.
For COc1cc(N)c(Cl)cc1C(=O)CCC1CCN(CCNS(C)(=O)=O)CC1 the results were MARV entry inh 32µM*! and Lassa entry inconclusive.
Screening Cc1cc2c(C(C)C)c(O)c(O)c(C=O)c2c(O)c1-c1c(C)cc2c(C(C)C)c(O)c(O)c(C=O)c2c1O returned MARV entry inh 20µM* and Lassa entry 11µM*.
Screening COC(=O)C1=C(C)N(Cc2ccccc2)C(=NCCc2cccs2)NC1c1cccc(C(F)(F)F)c1 (configuration not stated) returned MARV entry inh inconclusive and Lassa entry -11%[8.59 µM].
For O=C1N(Cc2ccccc2C(F)(F)F)c2ccccc2[C@@]12O[C@H](COc1ccccc1)CC1=C2CCC1 the results were MARV entry inh -24%[8.59 µM] and Lassa entry 4%[8.59 µM].
`CC(=O)[O][Hg][c]1ccccc1` gave MARV entry inh inconclusive and Lassa entry 0.5µM*.
Screening CN1CCN(C2=Nc3ccccc3Sc3ccc(Cl)cc32)CC1 returned MARV entry inh 25µM* and Lassa entry inconclusive.
For O=C(C=Cc1ccccc1)Nc1cccc(C(=O)NCCCCc2ccccc2)c1 the results were MARV entry inh inconclusive and Lassa entry 9%.
NC(=O)Cc1ccccc1Oc1nccc(-c2c(-c3ccc(F)cc3)ncn2C2CCNCC2)n1 was read as MARV entry inh inconclusive and Lassa entry -30%.
`CC(C)=CCc1c2c(c3occ(-c4ccc(O)cc4)c(=O)c3c1O)C=CC(C)(C)O2` gave MARV entry inh 22µM* and Lassa entry inconclusive.
`CN(CCc1ccc(Cl)c(Cl)c1)CCN1CCCC1` gave MARV entry inh 8.9µM* and Lassa entry 32µM*.
Screening COc1cc(O)c(C(=O)C=Cc2ccc3c(c2)OCO3)c(OC)c1 returned MARV entry inh 10%[8.59 µM] and Lassa entry 12%[8.59 µM].
Screening COC(=O)c1c(C(=O)OC)c2c3ccccc3cc(-c3ccccc3)n2c1C(=O)OC returned MARV entry inh -23%[8.59 µM] and Lassa entry -15%[8.59 µM].
Screening COC(=O)[C@@H]1CC23C(=NC(c4ccc([N+](=O)[O-])cc4)=C(C(F)(F)F)[C@@H]2N(C)c2ccccc23)N1C(C)=O (some centres not stated) returned MARV entry inh 8%[8.59 µM] and Lassa entry -22%[8.59 µM].
For COC(=O)[C@@]1(C=C2c3ccc(F)cc3[C@@H](OC)[C@@H]2C)[C@@H]2c3ccccc3O[C@@H]21 the results were MARV entry inh inconclusive and Lassa entry 1%[8.59 µM].
`CC(CCN1CCCCc2nc(C)c(C)cc21)=NO[C@H](C)c1cn([C@H](CO)Cc2ccccc2)nn1` gave MARV entry inh inconclusive and Lassa entry 9%[8.59 µM].
`C[C@H](ON=C1[C@H]2CCn3c(=O)n(-c4ccccc4)c(=O)n3[C@@H]2[C@H](O)[C@@H]2O[C@H]12)c1cn([C@H](CO)Cc2ccccc2)nn1` gave MARV entry inh 7%[8.59 µM] and Lassa entry 21%[8.59 µM].
`COC(=O)C(C(C)=O)[C@@H](NC(=O)OC(C)(C)C)c1ccccc1` (some centres not stated) gave MARV entry inh -7%[8.59 µM] and Lassa entry -20%[8.59 µM].

Screening results as filed in PubChem BioAssay.
